# Experimental data reported in publication PMC7862700, “An all-to-all approach to the identification of sequence-specific readers for epigenetic DNA modifications on cytosine”.
# What was measured:
# Assay in all cases: DAPPL (digital affinity profiling via proximity ligation, sequencing); 10 mM Tris-HCl pH 7.5, 50 mM NaCl, 1 mM DTT, 4% glycerol, room temperature, 30 min; GST-TFs on glutathione beads, 16-mer random dsDNA library, 0.1% formaldehyde crosslink after washing; high values mean tight binding
# Details in all cases: protein: recombinant; tags: N-terminal GST; dsDNA, one strand shown
# [1] = molecular target: T1, ERF (Homo sapiens, UniProt P50548 1-548)
# T1 sequence: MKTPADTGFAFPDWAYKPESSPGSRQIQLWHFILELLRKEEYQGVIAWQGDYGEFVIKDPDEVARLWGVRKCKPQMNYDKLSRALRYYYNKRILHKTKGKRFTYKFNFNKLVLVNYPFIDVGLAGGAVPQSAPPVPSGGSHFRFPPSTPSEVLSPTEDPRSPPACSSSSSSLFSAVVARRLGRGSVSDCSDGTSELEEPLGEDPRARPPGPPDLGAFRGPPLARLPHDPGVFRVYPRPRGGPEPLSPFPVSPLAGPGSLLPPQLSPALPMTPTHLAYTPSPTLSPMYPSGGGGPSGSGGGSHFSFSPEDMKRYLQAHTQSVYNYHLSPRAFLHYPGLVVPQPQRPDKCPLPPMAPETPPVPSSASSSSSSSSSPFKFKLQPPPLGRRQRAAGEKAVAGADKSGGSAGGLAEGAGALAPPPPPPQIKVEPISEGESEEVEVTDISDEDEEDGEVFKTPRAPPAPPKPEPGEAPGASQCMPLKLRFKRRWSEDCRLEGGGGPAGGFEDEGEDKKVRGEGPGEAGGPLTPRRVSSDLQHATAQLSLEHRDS
# In short: (§1)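 Binding signal is given per hexamer as its read frequency for a factor divided by its frequency in the tag-only sample. GST-fused human transcription factors were expressed in yeast, captured on glutathione beads, barcoded with DNA and pooled with that sample, then incubated with 200 nmole of a 16-mer random double-stranded DNA library in Tris/NaCl/DTT/glycerol buffer for 30 min at room temperature. The pools were then washed, crosslinked, proximity-ligated, amplified by PCR and sequenced on an Illumina NextSeq500.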
# [2] = molecular target: T2, ETV3L (Homo sapiens, UniProt Q6ZN32 1-361)
# T2 sequence: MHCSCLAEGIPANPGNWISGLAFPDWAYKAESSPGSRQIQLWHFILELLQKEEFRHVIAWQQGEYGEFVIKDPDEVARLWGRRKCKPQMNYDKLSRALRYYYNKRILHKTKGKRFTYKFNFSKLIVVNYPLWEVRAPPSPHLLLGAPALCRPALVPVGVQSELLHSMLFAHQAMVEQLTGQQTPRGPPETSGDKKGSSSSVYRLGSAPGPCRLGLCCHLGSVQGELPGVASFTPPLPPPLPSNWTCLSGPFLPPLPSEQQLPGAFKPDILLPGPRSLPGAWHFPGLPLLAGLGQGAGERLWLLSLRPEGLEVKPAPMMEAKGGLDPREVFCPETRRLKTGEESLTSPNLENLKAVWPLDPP
# In short: as §1
# [3] = molecular target: T3, ETS2 (Homo sapiens, UniProt P15036 1-469)
# T3 sequence: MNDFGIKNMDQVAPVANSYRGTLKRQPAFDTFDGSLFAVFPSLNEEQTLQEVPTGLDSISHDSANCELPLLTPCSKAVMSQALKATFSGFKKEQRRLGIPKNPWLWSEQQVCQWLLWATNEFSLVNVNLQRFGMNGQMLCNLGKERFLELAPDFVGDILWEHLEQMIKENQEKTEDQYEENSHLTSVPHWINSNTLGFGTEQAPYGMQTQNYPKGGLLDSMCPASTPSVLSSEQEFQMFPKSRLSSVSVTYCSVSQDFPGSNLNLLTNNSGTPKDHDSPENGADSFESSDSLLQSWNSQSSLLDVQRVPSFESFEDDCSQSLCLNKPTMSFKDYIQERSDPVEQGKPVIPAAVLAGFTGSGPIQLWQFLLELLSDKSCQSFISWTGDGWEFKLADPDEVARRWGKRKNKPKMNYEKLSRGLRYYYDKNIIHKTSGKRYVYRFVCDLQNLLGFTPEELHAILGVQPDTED
# In short: as §1
# [4] = molecular target: T4, SPDEF (Homo sapiens, UniProt O95238 1-335)
# T4 sequence: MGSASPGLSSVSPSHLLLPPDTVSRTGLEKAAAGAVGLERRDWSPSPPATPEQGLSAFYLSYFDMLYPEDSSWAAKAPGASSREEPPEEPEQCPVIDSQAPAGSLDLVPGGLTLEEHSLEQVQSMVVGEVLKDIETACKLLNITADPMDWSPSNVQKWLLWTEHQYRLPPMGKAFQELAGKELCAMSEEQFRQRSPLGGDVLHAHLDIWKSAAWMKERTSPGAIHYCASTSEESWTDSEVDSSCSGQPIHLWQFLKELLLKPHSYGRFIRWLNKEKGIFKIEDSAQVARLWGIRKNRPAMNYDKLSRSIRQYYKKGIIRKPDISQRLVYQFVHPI
# In short: as §1
# [5] = molecular target: T5, ETV7 (Homo sapiens, UniProt Q9Y603 1-341)
# T5 sequence: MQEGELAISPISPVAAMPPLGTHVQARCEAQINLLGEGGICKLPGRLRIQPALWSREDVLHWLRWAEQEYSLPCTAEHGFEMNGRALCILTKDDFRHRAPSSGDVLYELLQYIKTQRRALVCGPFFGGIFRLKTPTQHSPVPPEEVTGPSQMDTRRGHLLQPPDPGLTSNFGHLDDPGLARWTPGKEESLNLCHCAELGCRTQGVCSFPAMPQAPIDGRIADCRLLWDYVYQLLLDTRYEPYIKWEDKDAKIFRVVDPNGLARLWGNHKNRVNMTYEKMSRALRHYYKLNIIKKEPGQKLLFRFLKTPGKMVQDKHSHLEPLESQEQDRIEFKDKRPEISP
# In short: as §1
# [6] = molecular target: T6, ELF5 (Homo sapiens, UniProt Q9UKW6-2 1-255)
# T6 sequence: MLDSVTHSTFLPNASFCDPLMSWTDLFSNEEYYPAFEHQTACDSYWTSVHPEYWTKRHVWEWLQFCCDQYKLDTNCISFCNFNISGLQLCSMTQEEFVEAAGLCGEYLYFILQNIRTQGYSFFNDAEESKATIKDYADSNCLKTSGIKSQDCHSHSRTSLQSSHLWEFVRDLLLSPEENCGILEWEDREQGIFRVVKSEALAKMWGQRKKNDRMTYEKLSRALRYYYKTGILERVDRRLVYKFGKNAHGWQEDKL
# In short: as §1
# [7] = molecular target: T7, ETV3 (Homo sapiens, UniProt P41162-2 1-143)
# T7 sequence: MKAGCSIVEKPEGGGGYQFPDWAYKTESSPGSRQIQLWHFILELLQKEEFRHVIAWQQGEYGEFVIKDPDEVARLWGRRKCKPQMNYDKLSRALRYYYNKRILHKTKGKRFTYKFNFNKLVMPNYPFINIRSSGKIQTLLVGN
# In short: as §1
# [8] = molecular target: ETV6 (Homo sapiens, UniProt P41212 1-452)
# In short: as §1
# Chain of ETV6 (P41212 whole entry): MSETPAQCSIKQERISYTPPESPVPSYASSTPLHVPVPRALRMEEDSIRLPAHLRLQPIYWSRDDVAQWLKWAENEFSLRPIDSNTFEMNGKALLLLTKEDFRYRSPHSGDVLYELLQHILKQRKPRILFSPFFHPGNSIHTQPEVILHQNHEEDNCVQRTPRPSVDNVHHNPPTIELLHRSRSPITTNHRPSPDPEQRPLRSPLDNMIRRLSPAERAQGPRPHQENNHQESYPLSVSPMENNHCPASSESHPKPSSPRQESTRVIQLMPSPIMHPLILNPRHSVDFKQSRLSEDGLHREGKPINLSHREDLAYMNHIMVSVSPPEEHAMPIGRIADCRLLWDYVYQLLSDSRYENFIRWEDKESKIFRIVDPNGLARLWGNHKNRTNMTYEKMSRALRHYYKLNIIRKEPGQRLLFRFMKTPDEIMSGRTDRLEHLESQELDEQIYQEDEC
Sequence,binding signal [1],binding signal [2],binding signal [3],binding signal [4],binding signal [5],binding signal [6],binding signal [7],binding signal [8]
CCCCCT,"1.38 fold enrichment (6-mer frequency, TF over GST control)","1.23 fold enrichment (6-mer frequency, TF over GST control)","1.14 fold enrichment (6-mer frequency, TF over GST control)","1.05 fold enrichment (6-mer frequency, TF over GST control)","1.17 fold enrichment (6-mer frequency, TF over GST control)","1.37 fold enrichment (6-mer frequency, TF over GST control)","1.27 fold enrichment (6-mer frequency, TF over GST control)","1.15 fold enrichment (6-mer frequency, TF over GST control)"
CAATCT,"1.21 fold enrichment (6-mer frequency, TF over GST control)","1.14 fold enrichment (6-mer frequency, TF over GST control)","1.18 fold enrichment (6-mer frequency, TF over GST control)","1.03 fold enrichment (6-mer frequency, TF over GST control)","1.25 fold enrichment (6-mer frequency, TF over GST control)","1.16 fold enrichment (6-mer frequency, TF over GST control)","1.19 fold enrichment (6-mer frequency, TF over GST control)","1.19 fold enrichment (6-mer frequency, TF over GST control)"
AACACT,"1.21 fold enrichment (6-mer frequency, TF over GST control)","1.3 fold enrichment (6-mer frequency, TF over GST control)","1.37 fold enrichment (6-mer frequency, TF over GST control)","1.22 fold enrichment (6-mer frequency, TF over GST control)","1.32 fold enrichment (6-mer frequency, TF over GST control)","1.34 fold enrichment (6-mer frequency, TF over GST control)","1.29 fold enrichment (6-mer frequency, TF over GST control)","1.4 fold enrichment (6-mer frequency, TF over GST control)"
GTTTTT,"1.07 fold enrichment (6-mer frequency, TF over GST control)","1.3 fold enrichment (6-mer frequency, TF over GST control)","1.25 fold enrichment (6-mer frequency, TF over GST control)","1.23 fold enrichment (6-mer frequency, TF over GST control)","1.2 fold enrichment (6-mer frequency, TF over GST control)","1.36 fold enrichment (6-mer frequency, TF over GST control)","1.34 fold enrichment (6-mer frequency, TF over GST control)","1.21 fold enrichment (6-mer frequency, TF over GST control)"
TCTTCG,"1.45 fold enrichment (6-mer frequency, TF over GST control)","1.48 fold enrichment (6-mer frequency, TF over GST control)","1.55 fold enrichment (6-mer frequency, TF over GST control)","1.49 fold enrichment (6-mer frequency, TF over GST control)","1.46 fold enrichment (6-mer frequency, TF over GST control)","1.4 fold enrichment (6-mer frequency, TF over GST control)","1.49 fold enrichment (6-mer frequency, TF over GST control)","1.36 fold enrichment (6-mer frequency, TF over GST control)"
TAATAT,"1.35 fold enrichment (6-mer frequency, TF over GST control)","1.34 fold enrichment (6-mer frequency, TF over GST control)","1.24 fold enrichment (6-mer frequency, TF over GST control)","1.23 fold enrichment (6-mer frequency, TF over GST control)","1.35 fold enrichment (6-mer frequency, TF over GST control)","1.22 fold enrichment (6-mer frequency, TF over GST control)","1.23 fold enrichment (6-mer frequency, TF over GST control)","1.23 fold enrichment (6-mer frequency, TF over GST control)"
TTTATC,"1.19 fold enrichment (6-mer frequency, TF over GST control)","1.35 fold enrichment (6-mer frequency, TF over GST control)","1.26 fold enrichment (6-mer frequency, TF over GST control)","1.25 fold enrichment (6-mer frequency, TF over GST control)","1.22 fold enrichment (6-mer frequency, TF over GST control)","1.26 fold enrichment (6-mer frequency, TF over GST control)","1.29 fold enrichment (6-mer frequency, TF over GST control)","1.24 fold enrichment (6-mer frequency, TF over GST control)"
TCTCCA,"1.42 fold enrichment (6-mer frequency, TF over GST control)","1.58 fold enrichment (6-mer frequency, TF over GST control)","1.53 fold enrichment (6-mer frequency, TF over GST control)","1.5 fold enrichment (6-mer frequency, TF over GST control)","1.31 fold enrichment (6-mer frequency, TF over GST control)","1.37 fold enrichment (6-mer frequency, TF over GST control)","1.41 fold enrichment (6-mer frequency, TF over GST control)","1.4 fold enrichment (6-mer frequency, TF over GST control)"
TCTGCT,"1.52 fold enrichment (6-mer frequency, TF over GST control)","1.28 fold enrichment (6-mer frequency, TF over GST control)","1.29 fold enrichment (6-mer frequency, TF over GST control)","1.21 fold enrichment (6-mer frequency, TF over GST control)","1.14 fold enrichment (6-mer frequency, TF over GST control)","1.2 fold enrichment (6-mer frequency, TF over GST control)","1.32 fold enrichment (6-mer frequency, TF over GST control)","1.18 fold enrichment (6-mer frequency, TF over GST control)"
CTGGTT,"1.2 fold enrichment (6-mer frequency, TF over GST control)","1.35 fold enrichment (6-mer frequency, TF over GST control)","1.29 fold enrichment (6-mer frequency, TF over GST control)","1.39 fold enrichment (6-mer frequency, TF over GST control)","1.28 fold enrichment (6-mer frequency, TF over GST control)","1.38 fold enrichment (6-mer frequency, TF over GST control)","1.45 fold enrichment (6-mer frequency, TF over GST control)","1.32 fold enrichment (6-mer frequency, TF over GST control)"
TTGGCA,"1.19 fold enrichment (6-mer frequency, TF over GST control)","1.14 fold enrichment (6-mer frequency, TF over GST control)","1.13 fold enrichment (6-mer frequency, TF over GST control)","1.12 fold enrichment (6-mer frequency, TF over GST control)","1.09 fold enrichment (6-mer frequency, TF over GST control)","1.01 fold enrichment (6-mer frequency, TF over GST control)","1.17 fold enrichment (6-mer frequency, TF over GST control)","1.19 fold enrichment (6-mer frequency, TF over GST control)"
TTCTTA,"1.21 fold enrichment (6-mer frequency, TF over GST control)","1.4 fold enrichment (6-mer frequency, TF over GST control)","1.24 fold enrichment (6-mer frequency, TF over GST control)","1.4 fold enrichment (6-mer frequency, TF over GST control)","1.38 fold enrichment (6-mer frequency, TF over GST control)","1.35 fold enrichment (6-mer frequency, TF over GST control)","1.34 fold enrichment (6-mer frequency, TF over GST control)","1.4 fold enrichment (6-mer frequency, TF over GST control)"
GCCCTT,"1.11 fold enrichment (6-mer frequency, TF over GST control)","1.16 fold enrichment (6-mer frequency, TF over GST control)","1.15 fold enrichment (6-mer frequency, TF over GST control)","1.26 fold enrichment (6-mer frequency, TF over GST control)","1.07 fold enrichment (6-mer frequency, TF over GST control)","1.09 fold enrichment (6-mer frequency, TF over GST control)","1.14 fold enrichment (6-mer frequency, TF over GST control)","1.27 fold enrichment (6-mer frequency, TF over GST control)"
CTAATT,"1.27 fold enrichment (6-mer frequency, TF over GST control)","1.23 fold enrichment (6-mer frequency, TF over GST control)","1.37 fold enrichment (6-mer frequency, TF over GST control)","1.17 fold enrichment (6-mer frequency, TF over GST control)","1.23 fold enrichment (6-mer frequency, TF over GST control)","1.22 fold enrichment (6-mer frequency, TF over GST control)","1.19 fold enrichment (6-mer frequency, TF over GST control)","1.33 fold enrichment (6-mer frequency, TF over GST control)"
CTCTCG,"1.36 fold enrichment (6-mer frequency, TF over GST control)","1.42 fold enrichment (6-mer frequency, TF over GST control)","1.4 fold enrichment (6-mer frequency, TF over GST control)","1.16 fold enrichment (6-mer frequency, TF over GST control)","1.25 fold enrichment (6-mer frequency, TF over GST control)","1.34 fold enrichment (6-mer frequency, TF over GST control)","1.35 fold enrichment (6-mer frequency, TF over GST control)","1.31 fold enrichment (6-mer frequency, TF over GST control)"
